Experimental data reported in PubChem BioAssay (NCATS).
Inconclusive results are not listed. Calls of active or inactive are those of the source. Unless noted, calls come from the whole dose curve; as a rule, active = well fitted curve in the direction sought with a large enough effect; inconclusive = small, poorly fitted or top-dose-only effect, or another doubt; inactive = no such curve, though single readings can be large; an effect the other way counts as inactive or inconclusive.

Experiments:
[1] = Cell Viability - Hek293 (AID 427;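 active = compounds whose dose-response curve shows a full or clear partial loss of cell viability, called from curve shape rather than a numeric limit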;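 note: potency is the fitted concentration of half-maximal effect; cells exposed to compound for 40 hours at 37 °C before reading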); details: qHTS
In short: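 Luminescent ATP read-out (CellTiter-Glo, 20 min RT) after 40 hr compound exposure at 37 °C in complete medium. Signal normalized to DMSO (basal) and 100 uM tamoxifen (100% inhibition); concentration-response fitted with the standard Hill equation to give AC50.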

[2] = Cell Viability - SK-N-SH (AID 435; calls by dose curve;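 note: potency is the fitted concentration of half-maximal effect; compound exposure lasted 40 h at 37 °C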); details: SK-N-SH neuroblastoma cell viability qHTS
In short: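 SK-N-SH human neuroblastoma cells (1500/well) were exposed to compounds in complete medium for 40 h at 37 °C, and intracellular ATP was then measured by CellTiter-Glo luminescence. AC50 was taken from Hill fits, normalized to DMSO and 100 uM tamoxifen.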

[3] = Cell Viability - HUV-EC-C (AID 542); details: HUV-EC-C endothelial cell viability, qHTS; series mostly up to 92.2 µM; note: % is set by controls: 0 for no effect and ±100 for the full control effect; nearly all actives have a fitted effect of over 35% in size
In short: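 HUV-EC-C normal human vascular endothelial cells, 1000 cells/well, pre-incubated 5 hr at 37 °C, then exposed to compounds for 40 hr at 37 °C in complete medium. Viability measured as intracellular ATP by CellTiter-Glo luminescence; AC50 from Hill fits.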

[4] = Cell Viability - H-4-II-E (AID 543); details: H-4-II-E rat hepatoma viability; series mostly up to 92.2 µM; note: nearly all actives have a fitted effect of over 35% in size; note: potency is the fitted concentration of half-maximal effect
In short: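 Rat hepatoma H-4-II-E cells (1500/well) were plated, incubated 5 hr at 37 °C, then exposed to compounds for 40 hr at 37 °C. Cellular ATP was read by CellTiter-Glo luminescence; AC50 came from Hill-equation fits of concentration-response data.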

[5] = Cell Viability - SH-SY5Y (AID 544); details: SH-SY5Y neuroblastoma cell viability; viability change, negative = cytotoxic: at 92.2 µM (top of the series); note: nearly all actives have a fitted effect of over 55% in size; note: potency is the fitted concentration of half-maximal effect;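 for viability change, negative = cytotoxic: 0% = DMSO alone and -100% = 100 µM tamoxifen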
In short: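 Human neuroblastoma SH-SY5Y cells (1500/well) in complete medium were exposed to compounds for 40 hr at 37 °C; intracellular ATP was then quantified by CellTiter-Glo luminescence after 20 min at room temperature. AC50 came from Hill-equation concentration-response fits.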

[6] = Cellular Toxicity (caspase-3) Renal Proximal Tubule (AID 667); details: renal proximal tubule cells; series mostly up to 91.7 µM;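 note: cells exposed to compound for 16 hours at 37 °C before detection; 0% = DMSO basal and 100% = 10 µM staurosporine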
In short: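 Primary rat proximal tubule cells, 1000/well, 5 h plating at 37 °C, then compound 16 h at 37 °C. Caspase-Glo 3/7 reagent, 1 h RT, luminescence. Normalized to DMSO (basal) and 10 uM staurosporine (100%); Hill-fit AC50.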

[7] = biological target: Cytochrome P450 3A4 (Homo sapiens) (UniProt P08684); test: qHTS Assay for Inhibitors and Substrates of Cytochrome P450 3A4 (AID 884); details: recombinant CYP3A4, Luciferin-PPXE luminescence; series mostly up to 57.1 µM; note: nearly all actives have a fitted effect of over 50% in size; note: potency is the fitted concentration of half-maximal effect
In short: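 20 nM human CYP3A4 with 25 uM Luciferin-PPXE (at KM) in 200 mM KPO4, preincubated 10 min with compound; NADPH regeneration started a 60 min RT reaction. Luciferin detected by luminescence, normalized to 57 uM ketoconazole as full inhibition.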

[8] = MultiTox-Fluor Cytotoxicity Assay - LYMP1-002 - Dead Cells (AID 960); details: LYMP1-002 lymphoblastoid cells, dead-cell protease fluorescence; series mostly up to 46.1 µM;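 note: 0% = DMSO and 100% = tetraoctylammonium bromide; nearly all actives have a fitted effect of over 60% in size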
In short: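 Human lymphoblastoid cells (LYMP1-002), 2500/well in complete medium, were exposed to compounds for 16 hr at 37 C. Dead-cell protease activity was read as bis-AAF-R110 fluorescence (Ex/Em 485/520), normalized to DMSO and 15 uM tetraoctylammonium bromide; AC50 from Hill fits.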

[9] = Cell Viability - LYMP2-004 (AID 966); details: LYMP2-004 lymphoblastoid cell viability, qHTS; series mostly up to 92.2 µM; note: nearly all actives have a fitted effect of over 65% in size; note: potency is the fitted concentration of half-maximal effect
In short: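 Human lymphoblastoid cells (2500/well) in complete medium were treated with compounds for 24 hr at 37 C, then intracellular ATP was measured by CellTiter-Glo luminescence. AC50 values came from Hill-equation fits of concentration-response data.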

[10] = Cell Viability - LYMP2-005 (AID 967); details: LYMP2-005 lymphoblastoid cell viability; series mostly up to 92.2 µM; note: potency is the fitted concentration of half-maximal effect
In short: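 CellTiter-Glo luminescence (cellular ATP) read-out; LYMP2-005 lymphoblastoid cells, 2500/well, 5 h pre-incubation, then 24 h compound exposure at 37 C in complete medium. Tetraoctylammonium bromide positive control; AC50 by standard Hill fit.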

[11] = Cell Viability - LYMP2-012 (AID 982); details: LYMP2-012 lymphoblastoid cell viability qHTS; series mostly up to 92.2 µM;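 note: cellular ATP by luciferase luminescence where a drop means cytotoxicity; cells exposed to compound for one day before reading; nearly all actives have a fitted effect of over 55% in size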; note: potency is the fitted concentration of half-maximal effect
[12] = Cell Viability - LYMP2-018 (AID 985); details: LYMP2-018 lymphoblastoid cells, viability (qHTS); series mostly up to 92.2 µM;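 note: compound exposure lasted 24 hr at 37 °C; nearly all actives have a fitted effect of over 50% in size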; note: potency is the fitted concentration of half-maximal effect
In short: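 Human lymphoblastoid cells (2500/well) were pre-incubated 5 hr at 37 C, then exposed to compounds for 24 hr at 37 C in complete medium. Viability was read as intracellular ATP by CellTiter-Glo luminescence; AC50 values came from Hill-equation fits.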

[13] = Cell Viability - LYMP1-002 - Assay at 40 hr (AID 994); details: LYMP1-002 lymphoblastoid cell viability; series mostly up to 92.2 µM;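 note: 0% = DMSO only and full inhibition = 92 µM tetraoctylammonium bromide; nearly all actives have a fitted effect of over 60% in size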
In short: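 Human lymphoblastoid cells, 2500/well in complete medium, were preincubated 5 hr at 37 C, then exposed to compounds for 40 hr at 37 C. Intracellular ATP was read by CellTiter-Glo luminescence after 30 min at room temperature; AC50 from Hill-equation fits.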

[14] = qHTS assay for small molecule agonists of retinoid X receptor alpha signaling (AID 588544; calls by dose curve;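 for activation: 0% = DMSO basal wells and 100% = reference agonist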); details: HEK293T RXRa-UAS-bla, beta-lactamase reporter, 18 h; 530 nm emission
[15] = biological target: Retinoic acid receptor RXR-alpha (Homo sapiens) (UniProt P19793); test: as above; details: HEK293T RXRa-UAS-bla, beta-lactamase reporter, 18 h; series mostly up to 76.7 µM
[16] = qHTS assay for small molecule antagonists of retinoid X receptor alpha signaling (AID 588546; active = well fitted inhibition curve with a large enough effect in the signal ratio, with a control signal flat, not every such curve was filed as active; the % refers to the signal ratio;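 note: cells stimulated with 9-cis-retinoic acid as agonist; % is set by controls: 0 for no effect and ±100 for the full control effect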); details: HEK293T RXRa-UAS-bla, beta-lactamase ratio, antagonist mode; measured here: W530 green channel, cytotoxicity proxy
In short: (§1)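 Beta-lactamase reporter inhibition, read as CCF4 fluorescence ratio (ex 405, em 460/530 nm) after 2 h at RT. HEK293T UAS-bla cells, 2500/well, were stimulated with 9-cis-RA at 500 or 100 nM final alongside test compound for 18 h at 37 C.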

[17] = biological target: Retinoic acid receptor RXR-alpha (Homo sapiens) (UniProt P19793); test: as above; details: HEK293T RXRa-UAS-bla, beta-lactamase ratio, antagonist mode
In short: as §1

[18] = biological target: Tumor necrosis factor (Homo sapiens) (UniProt P01375); test: qHTS assay to identify small molecules that stimulate Tumor Necrosis Factor-alpha (TNF-alpha) secretion (AID 651757; active = well fitted curve in the direction sought with a large enough effect in the signal ratio; the % refers to the signal ratio; note: 0% is about no effect); details: Human cells, HTRF 665/615 ratio; series mostly up to 92.2 µM
In short: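 THP-1 cells were exposed to compounds for 17 hrs at 37 C, after which secreted TNF-alpha was measured by homogeneous HTRF (TR-FRET) using cryptate- and XL665-labeled anti-TNF-alpha antibodies, read after 3 hr at room temperature.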

[19] = qHTS assay for environmental chemicals that activate the Aryl hydrocarbon Receptor (AhR) signaling pathway (AID 651777); details: 1A2-DRE human hepatoma cells, luciferase, 24 h; activation: stronger effect = higher value; note: nearly all actives have a fitted effect of over 15% in size; note: potency is the fitted concentration of half-maximal effect; for activation: % of control where 0% means no effect
In short: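 Induction of CYP1A2 transcription through AhR is detected by luciferase in 1A2-DRE hepatoma cells. Compounds or DMSO act for 24 hr at 37 C before a 30 min One-Glo step at room temperature.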

[20] = qHTS assay for small molecule agonists of the antioxidant response element (ARE) signaling pathway measured by Nrf2-dependant transcriptional activity (AID 720636; active = well fitted curve in the direction sought with a large enough effect in the repeat runs; an effect the other way counts as inactive or inconclusive;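 note: HepG2 cells with an ARE-driven luciferase reporter; % of control where 0% means no effect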); details: ARE-luc HepG2, Nrf2 luciferase reporter, 16 h; series mostly up to 92.4 µM
In short: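 We exposed ARE-luc HepG2 cells, seeded in assay medium with 1% dialyzed FBS and allowed 6 hr to adhere, to test compounds overnight (16 hr, 37 C) before measuring luciferase with ONE-Glo.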

Sequence of Cytochrome P450 3A4 (Homo sapiens) (P08684 whole entry, looked up): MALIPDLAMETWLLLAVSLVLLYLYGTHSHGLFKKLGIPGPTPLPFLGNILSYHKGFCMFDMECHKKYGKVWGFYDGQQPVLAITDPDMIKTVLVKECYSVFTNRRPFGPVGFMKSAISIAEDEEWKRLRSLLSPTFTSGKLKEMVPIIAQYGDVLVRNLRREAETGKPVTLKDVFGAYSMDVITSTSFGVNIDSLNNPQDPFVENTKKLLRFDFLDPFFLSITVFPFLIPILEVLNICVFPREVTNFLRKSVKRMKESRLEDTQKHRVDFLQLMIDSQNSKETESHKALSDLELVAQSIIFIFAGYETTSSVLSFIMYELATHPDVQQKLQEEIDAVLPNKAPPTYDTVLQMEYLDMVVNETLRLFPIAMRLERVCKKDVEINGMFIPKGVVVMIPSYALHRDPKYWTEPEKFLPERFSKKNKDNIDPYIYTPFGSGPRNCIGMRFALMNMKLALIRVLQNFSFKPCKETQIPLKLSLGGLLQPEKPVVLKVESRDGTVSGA
Sequence of Tumor necrosis factor (Homo sapiens) (P01375 whole entry, looked up): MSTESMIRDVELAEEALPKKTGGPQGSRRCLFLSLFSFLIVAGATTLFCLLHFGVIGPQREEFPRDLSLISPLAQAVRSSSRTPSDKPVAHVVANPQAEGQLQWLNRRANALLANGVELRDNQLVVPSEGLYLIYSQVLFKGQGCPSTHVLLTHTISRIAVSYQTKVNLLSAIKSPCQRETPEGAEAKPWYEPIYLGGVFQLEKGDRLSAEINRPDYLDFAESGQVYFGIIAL
Sequence of Retinoic acid receptor RXR-alpha (Homo sapiens) (P19793 whole entry, looked up): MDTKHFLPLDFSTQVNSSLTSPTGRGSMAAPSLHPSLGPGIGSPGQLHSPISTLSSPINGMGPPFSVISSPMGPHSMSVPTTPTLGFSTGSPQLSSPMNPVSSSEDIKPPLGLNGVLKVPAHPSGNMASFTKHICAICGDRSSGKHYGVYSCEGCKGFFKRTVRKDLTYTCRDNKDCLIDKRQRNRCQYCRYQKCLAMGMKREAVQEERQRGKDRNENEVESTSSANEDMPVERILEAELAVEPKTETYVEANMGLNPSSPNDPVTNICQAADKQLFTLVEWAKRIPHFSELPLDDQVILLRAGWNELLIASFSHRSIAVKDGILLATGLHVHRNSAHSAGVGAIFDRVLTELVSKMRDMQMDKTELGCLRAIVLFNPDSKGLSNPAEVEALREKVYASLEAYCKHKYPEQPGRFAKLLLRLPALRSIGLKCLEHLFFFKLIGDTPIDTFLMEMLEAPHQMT

ClCCBr
-4.86%: max response [16]
-16.9%: max response [14]
inactive: Potency [1] > 92 µM | Potency [2] > 92 µM | Potency [3] | Potency [4] | Potency [5] | outcome [6] | Potency [7] | Potency [8] | Potency [9] | Potency [10] | Potency [11] | Potency [12] | Potency [13] | outcome [15] | max response [17] -1.05% | outcome [18] | activation [19] 3.31% | Potency [20]

COc1ccccc1N
-8.71%: max response [14]
inactive: Potency [1] > 92 µM | Potency [2] > 92 µM | Potency [3] | Potency [4] | Potency [5] | outcome [6] | Potency [7] | Potency [8] | Potency [9] | Potency [11] | Potency [12] | Potency [13] | outcome [15] | outcome [18] | activation [19] -0.373% | Potency [20]

Oc1cc(Cl)cc(Cl)c1
inactive: Potency [1] > 92 µM | Potency [2] > 92 µM | Potency [3] | Potency [4] | Potency [5] | outcome [6] | Potency [7] | Potency [8] | Potency [9] | Potency [10] | Potency [11] | Potency [12] | Potency [13] | outcome [15] | max response [17] -5.58% | outcome [18] | activation [19] 1.21% | Potency [20]
-2.61%: max response [16]
-13.2%: max response [14]

CCOP(=S)(OCC)Oc1nc(Cl)c(Cl)cc1Cl
active: Potency [7] 5.01 µM
-1.15%: max response [14]
inactive: Potency [1] > 92 µM | Potency [2] > 92 µM | Potency [3] | Potency [4] | Potency [5] | outcome [6] | Potency [8] | Potency [9] | Potency [10] | Potency [11] | Potency [12] | Potency [13] | outcome [15] | outcome [18] | activation [19] 12% | Potency [20]
-8.45% [middle of 4 runs]: max response [16]

Brc1ccc(Oc2ccc(Br)cc2Br)c(Br)c1
inactive: Potency [2] > 92 µM | Potency [3] | Potency [4] | outcome [6] | Potency [7] | Potency [8] | Potency [9] | Potency [10] | Potency [11] | Potency [12] | Potency [13] | outcome [18] | activation [19] 7.07% | Potency [20]

O=P(OCCCl)(OCCCl)OCCCl
-9.97%: max response [16]
-20%: max response [14]
inactive: Potency [1] > 92 µM | Potency [2] > 92 µM | Potency [3] | Potency [4] | Potency [5] | outcome [6] | Potency [7] | Potency [8] | Potency [9] | Potency [10] | Potency [11] | Potency [12] | Potency [13] | outcome [15] | max response [17] 7.26% | outcome [18] | activation [19] 0.332% | Potency [20]

C=COC(C)=O
-12.3%: max response [16]
-12.6%: max response [14]
inactive: Potency [1] > 92 µM | Potency [2] > 92 µM | Potency [3] | Potency [4] | Potency [5] | outcome [6] | Potency [7] | Potency [8] | Potency [9] | Potency [10] | Potency [11] | Potency [12] | Potency [13] | outcome [15] | max response [17] -3.99% | outcome [18] | activation [19] 1.36% | Potency [20]

N#CC(O)c1ccccc1 (stereo not given)
inactive: Potency [1] > 92 µM | Potency [2] > 92 µM | Potency [3] | Potency [4] | Potency [5] | outcome [6] | Potency [7] | Potency [8] | Potency [9] | Potency [10] | Potency [11] | Potency [12] | Potency [13] | outcome [15] | max response [17] 0.403% | outcome [18] | activation [19] 0.286% | Potency [20]
-0.409%: max response [14]
-9.69%: max response [16]

N#CCCC#N
-8.53%: max response [16]
inactive: Potency [1] > 92 µM | Potency [2] > 92 µM | Potency [3] | Potency [4] | Potency [5] | Potency [7] | Potency [8] | Potency [9] | Potency [10] | Potency [11] | Potency [12] | Potency [13] | outcome [15] | max response [17] 23.2% | outcome [18] | activation [19] 0.758% | Potency [20]
-20.2%: max response [14]

N#C/C=C/C#N
active: Potency [2] 24.4 µM | Potency [4] 50.1 µM | Potency [5] 15.8 µM | Potency [9] 15.8 µM | Potency [10] 25.1 µM | Potency [11] 20 µM | Potency [12] 31.6 µM
inactive: outcome [6] | Potency [7] | Potency [8] | Potency [13] | outcome [18] | activation [19] 5.04%

CN(C)c1ccc(N=Nc2ccccc2)cc1
-11.2%: max response [16]
-0.567%: max response [14]
active: Potency [19] 44.7 µM
inactive: Potency [2] > 92 µM | Potency [3] | outcome [6] | Potency [7] | Potency [9] | Potency [11] | Potency [12] | Potency [13] | outcome [15] | max response [17] -20.4%
